This is an account of results in PubChem BioAssay.

Test [1] relates to Neuropilin-2 / VEGF-C interaction (human). Nature of the test: inhibitors of NRP2–VEGF-C binding, biochemical, microplate binding format, z-score (AID 743281; call rule not given here). As to conditions: microplate NRP2/VEGF-C binding assay; stronger effect = lower value.
Test [2] can be described thus: modulation of C. elegans fzo-1 (AID 1259413; call rule not given here;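 further: fzo-1 mutant C. elegans worms in liquid wells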). To be noted: C. elegans fzo-1 modulator screen, mean read-out; stronger effect = higher value.
The subject of another test is F380Y/beta1. The experiment in a line: modulators of BK channel variants, profiling panel, selectivity assay, cell-based, U2OS BacMam, thallium flux, beta subunits (AID 1259406).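 Further: initial slope of Thallos dye fluorescence rise after thallium is added; log ratio against the mean of 0.3% DMSO vehicle wells on the same plate.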 As to conditions: at 30 µM.
A further test concerns F380Y/beta4. The test is described as above. To be noted: at 30 µM.
Test [3] addresses Calcium-activated potassium channel subunit alpha-1 (Homo sapiens) + Leucine-rich repeat-containing protein 26 (Homo sapiens) (UniProt Q12791+Q2I0M4). The description is as above. To be noted: F380Y/Slo1WT/gamma1, at 30 µM.
The subject of a further test is R275C/beta4. The test is described as above. As to conditions: at 30 µM.
The nature of test [4]: viability rescue of complex I mutant cybrids, primary screen, cell-based, galactose medium, ATP luminescence (AID 1645843;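 active means z-score of at least 1.8 in each of two replicates, scored against plate mean and spread of sample wells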;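 further: positive z means more ATP and so rescue of galactose-driven cybrid death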). As to conditions: complex I mutant cybrid cells, 72 h, stronger effect = higher value.
Test [5] can be described thus: survival rescue of mitochondrial mutant cells in low glucose, primary screen, MELAS cybrids, Rieske KO mouse fibroblasts, CellTiter-Glo (AID 1508586;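 active means mean z-score across replicates of 1.96 or higher in either the MELAS or the Rieske mutant cell line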;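 further: z relative to plate mean and SD of compound and empty wells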).
The subject of test [6] is Hepatitis C virus NS3 helicase. The experiment in a line: HCV NS3 helicase inhibitors, primary screen, biochemical, fluorescence polarization, LOPAC1280 library (AID 687035; in the data active means inhibition above about 37%). As to conditions: Purified HCV NS3 helicase, Cy5-dT15 ssDNA binding fluorescence polarization; stronger effect = higher value; concentration not given here.
Test [7] in a line: Cy5 fluorescence quenching or enhancement artefacts, artefact control for HCV NS3 helicase inhibitor project, biochemical, LOPAC1280 (AID 687037; call rule not given here). To be noted: Cy5-DNA-NS3h complex fluorescence interference counterscreen.
The nature of test [8]: phospholipid biosynthesis inhibitors in animal cells, primary screen, cell-based, LOPAC library, screen 4 (AID 1347384; call rule not given here). To be noted: phospholipid biosynthesis inhibition screen, at 10 µM.

Several values for one entry are separate records, joined by “and”; a condition that tells them apart may be missing. Equal entries are not always repeated. Activity calls are given as the source filed them.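 How the source made its calls, unless noted: active means thallium flux through the channel raised or lowered by more than 3 SD from vehicle-only wells, actives on both sides; inactive means the rest.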

Chain of Calcium-activated potassium channel subunit alpha-1 (Homo sapiens) + Leucine-rich repeat-containing protein 26 (Homo sapiens) (Q2I0M4 whole entry, looked up, one chain of several): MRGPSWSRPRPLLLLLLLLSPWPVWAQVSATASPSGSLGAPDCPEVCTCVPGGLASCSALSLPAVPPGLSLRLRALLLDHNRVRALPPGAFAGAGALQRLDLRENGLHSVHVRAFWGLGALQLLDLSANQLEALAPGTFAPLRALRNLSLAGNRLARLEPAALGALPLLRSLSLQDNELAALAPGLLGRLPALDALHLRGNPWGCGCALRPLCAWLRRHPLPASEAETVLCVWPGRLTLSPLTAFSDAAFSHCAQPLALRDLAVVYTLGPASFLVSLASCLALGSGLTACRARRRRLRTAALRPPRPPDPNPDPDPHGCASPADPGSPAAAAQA

With `CC1CCC[C@H](O)CCCCCc2cc(O)cc(O)c2C(=O)O1` (stereo not given in full), the z-score in [1] is -0.653 (inactive). For the same molecule, in test [2], the mean signal is 252 (inactive). Further, the log fold change Tl+ flux in the test on F380Y/beta1 is 0.0798 (inactive); with F380Y/beta4 it was 0.0166 (inactive); in test [3], 0.0353 (inactive); with R275C/beta4, 0.0349 (inactive).

In the case of `C[C@]12CC[C@H](O)CC1=CC[C@@H]1[C@@H]2CC[C@@]2(C)[C@H]1CC[C@]2(C)O`, the log fold change Tl+ flux in the test on F380Y/beta1 is 0.0442 (inactive); in the test on F380Y/beta4, 0.0285 (inactive); in test [3], 0.0157 (inactive); in the test with R275C/beta4, -0.00925 (inactive).

Consider `c1ccc(Cn2ccnc2)cc1`, for which the values for the z-score in [1] and in [4] were 0.238 (inactive) and 0.075 (inactive), respectively. Besides, in test [2], the mean signal is 248 (inactive). In addition, the log fold change Tl+ flux was -0.0465 (inactive) in the test with F380Y/beta1, -0.0022 (inactive) in the test with F380Y/beta4, -0.0094 (inactive) in test [3] and -0.0192 (inactive) in the test on R275C/beta4.

Consider `Cc1nnc2n1-c1ccc(Cl)cc1C(c1ccccc1)=NC2`, for which the figures for the z-score in test [1] and in [4] were -0.124 (inactive) and 0.965 (inactive), respectively. For the same molecule, the mean signal in test [2] is 234 (inactive). Further, the log fold change Tl+ flux with F380Y/beta1 is -0.00299 (inactive); with F380Y/beta4 it was -0.0542 (inactive); in test [3] it was -0.0153 (inactive); with R275C/beta4, 0.0351 (inactive).

With `COc1ccc(CCN)cc1OC`, the z-score in test [1] was -0.441 (inactive); in test [5] (MELAS cybrid survival, CellTiter-Glo 48 h, stronger effect = higher value) it was 0.19 (inactive); in test [5] (Rieske KO mouse fibroblast survival, CellTiter-Glo 72 h), 0.0302; in test [4] it was 0.46 (inactive). For the same molecule, in test [2], the mean signal was 274 (inactive). Further, the log fold change Tl+ flux in the test with F380Y/beta1 was 0.00413 (inactive); with F380Y/beta4, -0.0433 (inactive); in test [3] it was -0.00222 (inactive); in the test on R275C/beta4, -0.0169 (inactive).

Turning to `C=CCN1CC[C@]23c4c5ccc(O)c4O[C@H]2C(=O)CCC3(O)[C@H]1C5` (stereo not given in full), in test [2], the mean signal is 247 (inactive).

On to `CC[C@@H]1C=CC=CC[C@H](C)[C@@H](O)[C@@H](C)C(=O)[C@H](C)[C@@H](O)[C@H](C)C(=O)[C@H](C)[C@@H](O)[C@H](C)C=CC(=O)O[C@H]2[C@@H](C)[C@@H](CC1)O[C@@]1(CC[C@@H](C)[C@@H](C[C@H](C)O)O1)[C@@H]2C`, for which the log fold change Tl+ flux with F380Y/beta1 was -0.604 (active); with F380Y/beta4, -0.693 (active); in test [3], -0.117 (active); in the test on R275C/beta4, -0.0178 (inactive).

As for `COC(=O)N1CCN(C(=O)Cc2ccc(Cl)c(Cl)c2)C(CN2CCCC2)C1` (stereo not given), the inhibition in test [6] was -4% (inactive). The fluorescence ratio (interference) in [7] was 1 (inactive). Also, the z-score is 1.19 (inactive) in test [1]; -0.09 (inactive) and 0.285 (inactive) in test [4]. In addition, the mean signal in [2] was 274 (inactive). The molecule was classed as inactive in test [8]. Further, the log fold change Tl+ flux in the test with F380Y/beta1 was 0.0396 (inactive); in the test with F380Y/beta4, 0.0372 (inactive); in test [3] it was -0.0265 (inactive); in the test with R275C/beta4, 0.0175 (inactive).

Take `CN1CC[C@@]23CCCC[C@@H]2[C@@H]1Cc1ccc(O)cc13`: the z-score in test [1] is -0.569 (inactive). Also, in test [2], the mean signal was 229 (inactive). For the same molecule, in test [3], the log fold change Tl+ flux is 0.0222 (inactive).

As to `Cc1ncc2n1-c1ccc(Cl)cc1C(c1ccccc1F)=NC2`, the values for the z-score in test [1] and in test [4] were -0.669 (inactive) and 0.59 (inactive), respectively. Also, the mean signal in test [2] was 220 (inactive). For the same molecule, the log fold change Tl+ flux was -0.386 (active) in the test with F380Y/beta1, -0.197 (active) in the test with F380Y/beta4, -0.019 (inactive) in test [3] and 0.138 (active) in the test on R275C/beta4.

In the case of `CCOC(=O)C1(c2ccccc2)CCN(CCC(C#N)(c2ccccc2)c2ccccc2)CC1`, the z-score in test [1] was -0.718 (inactive); in test [4], -1.88 (inactive). Also, the mean signal in test [2] is 215 (inactive). For the same molecule, the log fold change Tl+ flux with F380Y/beta1 is -0.0124 (inactive); in the test with F380Y/beta4, 0.0154 (inactive); in [3], -0.0542 (inactive); with R275C/beta4, -0.00148 (inactive).

As to `O=C1CCC2(O)[C@H]3Cc4ccc(O)c5c4[C@@]2(CCN3CC2CC2)[C@H]1O5` (stereo not given in full), in test [2], the mean signal was 227 (inactive).

As for `C[C@]12CCC(=O)C[C@@H]1CC[C@@H]1[C@@H]2CC[C@@]2(C)[C@H]1CC[C@]2(C)O`, the log fold change Tl+ flux with F380Y/beta1 is -0.00468 (inactive); with F380Y/beta4, 0.0289 (inactive); in [3], 0.0101 (inactive); in the test on R275C/beta4, 0.00195 (inactive).
